# IMPase inh: membrane-permeable compound that blocks inositol monophosphatase. CHO-M1 cells, IP1 accumulation, HTRF TR-FRET ratio. inhibition (IP1 accumulation), % at 46.1 µM. 120,000 tested, under 10 active; active = well fitted curve in the direction sought with a large enough effect in the signal ratio, not every such curve was filed as active; inconclusive = small, poorly fitted or top-dose-only effect, or a change in a side signal; inactive = no such curve, though single readings can be large or run the other way; the % refers to the signal ratio;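 note: cells stimulated with carbachol in lithium chloride buffer; plate controls were DMSO basal wells for no effect and reference inhibitor wells for full effect; higher means more IMPase inhibition seen as more IP1 and lower FRET ratio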
# Target sequence (P97697 whole entry, looked up): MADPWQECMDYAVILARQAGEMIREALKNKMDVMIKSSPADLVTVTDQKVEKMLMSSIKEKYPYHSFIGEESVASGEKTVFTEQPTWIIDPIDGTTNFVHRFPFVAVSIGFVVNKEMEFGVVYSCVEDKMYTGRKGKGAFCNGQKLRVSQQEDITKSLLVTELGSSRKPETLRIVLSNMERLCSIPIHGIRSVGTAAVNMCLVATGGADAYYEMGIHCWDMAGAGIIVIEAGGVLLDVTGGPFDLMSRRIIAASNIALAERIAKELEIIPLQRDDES
#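 CHO-M1 cells (CHO stably expressing M1 receptor), compound up to 46 uM final, stimulated with carbachol (50 uM as added) in buffer with 50mM LiCl, pH 7.4, 30 min at 37C. Cytosolic IP1 read by TR-FRET; AC50 from Hill fits.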
# HPGD block: inhibitors of human 15-hydroxyprostaglandin dehydrogenase (HPGD); purified HPGD, NADH fluorescence kinetic, PGE2 substrate; Potency, µM, for the others: top-dose activity change, negative = inhibition, most hits filed as inhibitors; 150,000 tested, 4.3% active; P15428; note: potency is the fitted concentration of half-maximal effect
# Target sequence (P15428 whole entry, looked up): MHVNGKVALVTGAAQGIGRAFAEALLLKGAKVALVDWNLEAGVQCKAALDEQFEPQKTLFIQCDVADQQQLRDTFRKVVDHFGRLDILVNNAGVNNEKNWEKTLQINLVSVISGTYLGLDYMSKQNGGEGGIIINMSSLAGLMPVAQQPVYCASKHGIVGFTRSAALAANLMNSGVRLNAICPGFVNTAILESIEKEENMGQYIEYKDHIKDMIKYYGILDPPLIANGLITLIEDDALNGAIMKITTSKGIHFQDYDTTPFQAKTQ
#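 20 nM HPGD preincubated 15 min at room temperature with compound in 50 mM Tris-HCl pH 8, 0.01% Tween 20. Started with 1 mM NAD+ and 30 uM prostaglandin E2; NADH fluorescence (360/450 nm) read 5 times over 30-s intervals, last minus first.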
# PNC inhibitor: perinucleolar compartment assembly inhibition | PC3M PTB-GFP, PNC prevalence imaging, 16 h; stronger effect = lower value | activity change (PNC), negative = inhibition, % at 10 µM | 140,000 tested, 3.1% active | AID 2417;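 active = readout at or below -70, meaning at least 70% loss of cells showing the perinucleolar compartment, a nuclear body marking cancer cells; inconclusive = readout between -30 and a set limit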;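 note: plate controls were DMSO wells for no effect and camptothecin positive control wells for full effect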
#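 Read-out is percentage of cells bearing a perinucleolar compartment, from automated 20x imaging of fixed, Hoechst-stained PC3M PTB-GFP cells. Cells were seeded 4 h, then exposed 16 h to compound (23 nl of library stock) in duplicate plates.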
# 12-hLO inh: 12-hLO (ALOX12) enzyme inhibition; P18054; purified 12-hLO, xylenol orange hydroperoxide absorbance; Potency, µM (series often up to 57.1 µM), for inactives: at the top dose activity change, negative = inhibition, actives largely listed as inhibitors; 150,000 tested, 0.12% active; active = well fitted curve in the direction sought with a large enough effect; inconclusive = small, poorly fitted or top-dose-only effect, or another doubt; inactive = no such curve, though single readings can be large; an effect the other way counts as inactive or inconclusive; note: potency is the fitted concentration of half-maximal effect; nearly all actives have a fitted effect of over 55% in size
#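 150 nM 12hLO, 25 mM Hepes pH 7.0 + 0.01% Triton X-100; cpd preinc 15 min RT; 40 uM arachidonic acid, 30 min RT; Fe-XO 30 min; A573/A405 ratio as read-out.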
# IMPase Li inh: IMPase inhibition in cells with lithium potentiation; CHO-M1 cells, IP1 TR-FRET (IP-One), carbachol + lithium; Potency, µM (titrated, usually from 59.4 µM), without a hit: at the top dose activity, negative = IMPase inhibition, actives largely listed as inhibitors; 210,000 tested, 0.35% active; active = well fitted curve in the direction sought with a large enough effect; inconclusive = small, poorly fitted or top-dose-only effect, or another doubt; inactive = no such curve, though single readings can be large; an effect the other way counts as inactive or inconclusive;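 note: IP1 builds up when IMPase is blocked and the TR-FRET signal falls; potency is the fitted concentration of half-maximal effect; plate controls were basal vehicle for no effect and high inhibitor control for full effect; nearly all actives have a fitted effect of over 50% in size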
#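 IP1 accumulation measured by competitive TR-FRET in lysed CHO-M1 cells after 30 min compound exposure at 37C, with a small lithium addition to potentiate weak responses. Hill-equation AC50 from ratio and donor-channel data.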
# ALDH1A1 block: ALDH1A1 (human) enzyme inhibition | P00352 | Purified ALDH1A1, NADH fluorescence, propionaldehyde substrate | Potency, µM (titrated, usually from 75.3 µM), for the others: top-dose activity, negative = inhibition, usual class: inhibitors | 220,000 tested, 7.3% active | AID 1030;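 note: potency is the fitted concentration of half-maximal effect; plate controls were no enzyme wells and a reference inhibitor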
# An asterisk follows results filed as active; ? = inconclusive; . = no result shown; ! = a repeat was not active; [ ] = dose if it differs, or a comment. An excerpt weighted towards active compounds, which were near 11% of everything screened. Unless noted, calls come from the whole dose curve; as a rule, active = well fitted inhibition curve with a large enough effect (not every such curve was filed as active); inconclusive = small, poorly fitted or top-dose-only effect, or another doubt; inactive = no such curve, though single readings can be large or run the other way. Unless noted, % is set by controls: 0 for no effect and ±100 for the full control effect.
SMILES,IMPase inh,HPGD block,PNC inhibitor,12-hLO inh,IMPase Li inh,ALDH1A1 block
CCOP(=S)(OCC)Oc1cc(C)oc(=O)c1Cl,.,.,.,.,.,1µM*
O=C(NC1C(=O)NNC1c1ccc(Cl)cc1)c1ccc(F)cc1 (configuration not stated),.,.,.,.,11.5%,?
CC[n+]1c(-c2ccccc2)c2cc(N)ccc2c2ccc(N)cc21,.,35.5µM*!,.,0.2%[0.00818 µM],28.5%,-7.9%
COC(=O)CCC(=O)Nc1sc(Cc2ccccc2)c(C)c1C(N)=O,.,.,.,.,7.0%,2µM*
O=c1[nH]c(=O)n(Cc2ccco2)c(O)c1C=NC1CC1,4.6,-25.0%,32.0,-5.5%,-11.3%[38.3 µM],14.1µM*
Cc1[nH]n(-c2ccccc2)c(=O)c1C(c1cccc([N+](=O)[O-])c1O)c1c(C)[nH]n(-c2ccccc2)c1=O,.,28.2µM*,?,-23.4%,16.4%,15.8µM*
C[C@H](N[C@@H](C)CCc1ccccc1)[C@H](O)c1ccc(O)cc1,7.3,.,.,-2.5%,.,.
CC(=O)Nc1c2sscc-2n(C)c1=O,.,-10.7%,.,-3.1%[0.00818 µM],24.1%,1.7%
O=C1NC(=O)N(c2ccc3c(c2)OCO3)C(=O)/C1=C\c1ccc(-c2ccccc2C(=O)O)o1,.,.,.,.,.,-14.4%
COc1cc(OC)c(OC)cc1/C=C1\C(=O)NC(=O)N(Cc2ccccc2)C1=O,.,.,.,.,7.3%,?
S=c1[nH]c2cc(Br)cnc2[nH]1,.,.,.,.,.,3.16µM*
O=C1NC(=O)N(CCc2ccc(F)cc2)C(=O)/C1=C/c1ccco1,.,.,.,.,3.7%,2.51µM*
CCN(CC)C(=O)c1c(C)[nH]c(=S)c(C#N)c1-c1ccco1,.,.,.,.,-2.1%,7.08µM*
COc1cccc(CCNCc2c(F)cccc2F)c1,.,.,.,.,19.2%,10µM*
CC(C)C#N,.,-13.7%,.,-0.1%,20.2%,15.8%
Cc1cccnc1-n1c(-c2ccco2)nc2ccccc2c1=O,5.5,.,11.1,-4.7%,.,28.2µM*
Cc1ccc(NC(=O)CSc2nnc([C@@H](N)Cc3c[nH]c4ccccc34)o2)c(C)c1,10.6,?,-19.8,-17.8%,16.2%[38.3 µM],25.1µM*
C[CH2][Hg][S]c1ccccc1C(=O)O,.,0.282µM*,.,?,14.2%,0.178µM*
c1nc(N2CC2)c2cnn([C@@H]3CCCCO3)c2n1,.,-6.6%,.,-1.8%[11.4 µM],6.2%,2.4%[13.5 µM]
O=C(OC1CCN(CCCl)CC1)C(c1ccccc1)c1ccccc1,17.2,-10.9%,.,-5.7%,13.6%,8.91µM*
c1cc(OCC2CO2)cc(OCC2CO2)c1 (configuration not stated),.,-13.3%,.,1.1%,15.7%,?
COCCN1C(=O)NC(=O)/C(=C\c2ccc(F)cc2)C1=O,.,.,.,.,1.2%,10.1%
Nc1ncnc2c1ncn2[C@@H]1O[C@H](COP(=O)(O)CP(=O)(O)OP(=O)(O)O)[C@H](O)[C@H]1O,.,-6.0%,.,.,-17.0%,-5.5%
C=C(C=O)CC1CC(O)[C@]2(C)OC3CC4OC5C[C@]6(C)O[C@]7(C)CCC8OC9C[C@]%10(C)OC%11C(C)=CC(=O)OC%11CC%10OC9C[C@@H](C)C8OC7CC6O[C@]5(C)CC5OC5C4OC3CC2O1 (some centres not stated),.,.,.,.,12.3%,4.47µM*
C=C(C)CSc1nnc([C@@H](N)Cc2c[nH]c3ccccc23)o1,-1.5,?,-27.3,-12.5%,4.9%[38.3 µM],15.8µM*
SMILES,IMPase inh,HPGD block,PNC inhibitor,12-hLO inh,IMPase Li inh,ALDH1A1 block
COc1nc2ccccc2c(=O)n1-c1ccc(Cl)cc1,.,-9.5%,-7.4,0.0%,5.3%,4.3%
CN1CCC(OC(=O)Cc2ccccc2)CC1,.,.,.,.,17.7%,9.3%
O=C1/C(=C\c2cc3c(cc2Br)OCO3)N2CCC1CC2,.,?,?,6.7%,18.0%,3.16µM*
Cc1ccc(CC2C(=O)N(C)C(=O)N(C)C2=O)s1,-3.6,?,?,-11.6%,22.0%[38.3 µM],20µM*
Cc1ccc(C2(c3ccc(C)c(O)c3C)CCN(C)CC2)c(C)c1O,.,-7.7%,.,3.2%[11.4 µM],0.2%,-1.6%[13.5 µM]
C=C(CO)CC1CC(O)[C@]2(C)OC3CC4OC5C[C@]6(C)O[C@]7(C)CCC8OC9C[C@]%10(C)OC%11C(C)=CC(=O)OC%11CC%10OC9C[C@@H](C)C8OC7CC6O[C@]5(C)C/C=C\C4OC3CC2O1 (some centres not stated),.,.,.,.,-6.3%,1.41µM*
Fc1ccc(C2=CCN(C(c3ccc(Cl)cc3)c3nnnn3Cc3ccccc3)CC2)cc1 (configuration not stated),.,-11.4%,-17.3,-5.8%,7.9%,?
O=Cc1cn(Cc2cccc([N+](=O)[O-])c2)c2ccccc12,.,-17.3%,?,-6.6%,-0.4%,3.98µM*
Cc1ncsc1CCOC(=O)c1ccc([N+](=O)[O-])cc1,-1.6,-16.9%,-12.9,-3.6%,26.7%,-9.0%
CC1CC(=O)O1 (configuration not stated),.,-1.3%,.,-1.7%,-15.3%,8.9%
COc1cc(C(c2c(C)[nH]n(-c3ccccc3)c2=O)c2c(C)[nH]n(-c3ccccc3)c2=O)cc(OC)c1OC,2.8,-7.7%,?,0.5%,-3.0%[38.3 µM],10.1%
C[C@]1(O)CC[C@H]2[C@@H]3[C@@H](O)CC4=CC(=O)CC[C@@]4(C)[C@H]3CC[C@]21C,.,-3.4%,.,3.7%[11.4 µM],-4.1%,20.2%[13.5 µM]
COc1cccc(OC)c1C1=NCC(=O)Nc2c1oc1ccc(Br)cc21,?,-20.5%,-119.3*,-26.2%,17.9%,-8.0%
NNC(N)=S,.,-4.4%,.,3.4%,2.9%,?
CC(=O)[C@@H]1CC[C@H]2[C@H]3CC[C@H]4C[C@@H](O)CC[C@]4(C)[C@@H]3CC[C@]12C,1.7,.,.,-2.9%,.,.
COCCCOc1ccnc(CS(=O)c2nc3ccccc3[nH]2)c1C (configuration not stated),.,?,.,-9.6%[0.00818 µM],3.5%,5.97µM*
O=C1NC(=O)N(CCc2ccc(F)cc2)C(=O)/C1=C/c1cccs1,.,.,.,.,-4.2%,1.41µM*
CC(=O)OCC1=C(C(=O)O)N2C(=O)C(NC(=O)CCCC(N)C(=O)O)C2SC1 (configuration not stated),.,-16.9%,.,-6.1%,3.6%,-0.4%
c1ccc(P(c2ccccc2)c2ccccc2)cc1,.,.,.,1.5%,27.1%,.
CCCCOc1nc2ccccc2c(=O)n1-c1ccccc1,.,-13.0%,?,-2.8%,12.4%,14.1µM*
CCOC(=O)c1c(C)n(Cc2ccccc2)c2ccc(OCC(O)Cn3nc(C)cc3C)cc12 (configuration not stated),.,-13.4%,-80.4*,-4.7%,16.4%,?
O=C1NC(=O)N(Cc2ccco2)C(=O)/C1=C\c1cccn1CCOc1ccc(Cl)cc1,9.2,-21.8%,-10.7,-27.0%,20.3%,-3.5%
